# PubChem BioAssay AID588342 (National Center for Advancing Translational Sciences (NCATS), 2011)
# Hit rate of the full screen: of about 360,000 compounds, about 25,000 (6.9%) were called active. Roughly 9% stayed inconclusive and do not appear here. The entries come from a sample that favours actives as a whole. A number with no mark means an inactive call. Calls come from the whole dose curve; as a rule, active = well fitted inhibition curve with a large enough effect; inconclusive = small, poorly fitted or top-dose-only effect; inactive = flat fitted curve, though single readings scatter.
# Target: Luciferin 4-monooxygenase (Photinus pyralis) (UniProt P08659)
# Sequence (P08659 whole entry, looked up): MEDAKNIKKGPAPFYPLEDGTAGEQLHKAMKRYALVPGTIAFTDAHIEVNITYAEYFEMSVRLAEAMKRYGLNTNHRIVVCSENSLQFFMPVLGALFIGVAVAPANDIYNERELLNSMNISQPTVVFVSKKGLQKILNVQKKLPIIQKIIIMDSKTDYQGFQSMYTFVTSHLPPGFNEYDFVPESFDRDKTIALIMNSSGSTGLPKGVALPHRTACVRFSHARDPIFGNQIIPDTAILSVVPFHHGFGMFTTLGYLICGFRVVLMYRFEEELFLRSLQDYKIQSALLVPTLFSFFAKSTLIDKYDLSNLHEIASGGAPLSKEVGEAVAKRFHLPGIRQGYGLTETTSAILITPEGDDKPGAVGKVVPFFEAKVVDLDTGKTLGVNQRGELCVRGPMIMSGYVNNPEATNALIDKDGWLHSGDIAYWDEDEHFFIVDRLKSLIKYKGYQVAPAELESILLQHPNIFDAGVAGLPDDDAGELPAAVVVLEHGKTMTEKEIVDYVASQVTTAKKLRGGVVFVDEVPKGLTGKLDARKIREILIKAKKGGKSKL
# Test: qHTS profiling assay for firefly luciferase inhibitor/activator using purifed enzyme and Km concentrations of substrates (counterscreen for miR-21 project); note: nearly all actives have a fitted effect of over 55% in size;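 for activity change, negative = inhibition: plate controls were vehicle for no effect and reference inhibitor for full effect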
# Details: purified FLuc, luminescence inhibition; series mostly up to 57.5 µM; activity change, negative = inhibition: at the top concentration
# Text: MLPCN Grant: 1 R21 NS059478-01 (miR-21 grant) Assay Provider: NCGC NCGC Assay Overview: Firefly (Photinus pyralis) luciferase is one of the most commonly used transcriptional reporters for a number of reasons. It is considered one of the more dynamically responsive reporters -that is, responsive to changes in reporter transcription - as it requires no post-translational modifications and is enzymatically active directly after protein synthesis (Wood, 1998). Additionally, the half-life of the luciferase protein is short relative to other reporter-gene products (Wood, 1995). Whereas reporters with long half-lives potentially allow for increased signal due to accumulation of reporter-gene product, once accumulated in the cell, dynamic changes in reporter-gene expression may be difficult to detect(Fan and Wood, 2007; Almond et al., 2004). It has been shown that wild-type P. pyralis luciferase has a half-life of approximately […] hours in mammalian cells (Thompson et al., 1991). Firefly luciferase reporter-gene assays are also generally considered one of the most sensitive assay types (Wood, 1995; Wood, 1998). Although light produced in a bioluminescence reaction is of lower intensity than that produced during fluorescence emission, this is offset by little to no background light inherent to luminescent assays. Thus the luciferase reporter can be expressed at much lower levels than fluorescent proteins while still providing robust signal. # However, it was initially observed, in 1991, by Thompson et al., that compounds that resemble the substrates of firefly luciferase (FLuc) can act as competitive inhibitors of the enzyme, and that these compounds, upon interaction with luciferase in the cell, can actually stabilize the protein and increase its half-life. Accumulated intracellular FLuc protein can be measured as an increase in luminescence signal, upon addition of detection reagents (which contain high concentrations of FLuc substrates) commonly used in high-throughput screening. In cell-based reporter gene assays that use FLuc as the reporter gene to quantitate the potential influence of a given compound against the target biology, this apparent increase in luminescence can mistakenly be interpreted as identification of a compound that is active against the target of interest. This is the case for the miR-21 FLuc reporter gene assay used to identify inhibitors of the miR-21 pathway (PubChem AID 2289) - compounds of interest will inhibit miR-21 biogenesis/expression or activity, and are identified by causing an increase in luminescence, due to increased FLuc translation. However, FLuc inhibitory compounds that stabilize the FLuc protein will give an identical read-out, making it difficult to distinguish compounds that are active against the target from those active against FLuc. Previous profiling work to determine the prevalence of compounds that affect FLuc enzymatic activity (PubChem AID 411) identified that ~3% of the MLSMR library (then at ~72K) inhibited FLuc. […] Since the MLSMR had grown to ~350K compounds, and since it was expected that a significant percentage of compounds found active in the miR-21 FLuc assay would be FLuc inhibitors, the library was screened for activity against FLuc using a biochemical assay of purified FLuc and KM concentrations of FLuc substrates (D-luciferin and ATP).
# NCGC Assay Protocol Summary: Reagents: 50mM Tris acetate, pH 7.5; 10mM Mg acetate; 10uM D-luciferin (Sigma #L9504); 10uM ATP; 0.01% Tween-20; 0.05% BSA; 10nM P. pyralis luciferase (Sigma #L9506) Control compounds used were two known firefly luciferase inhibitors (compounds (2) and (5) in Auld et al., 2010), and DMSO. […]
Structure (SMILES),"activity change, negative = inhibition",Potency
CCOc1ccc(-n2c(SCC(=O)NCc3ccccc3)nc3n[nH]c(C)c3c2=N)cc1,-0.652%,–
Cc1cc(C)cc(NC(c2nnc(-c3cccc(F)c3)o2)c2ccc(F)cc2Cl)c1 (centres undefined),0.751%,–
CCOC(=O)c1cc(C)sc1NC(=O)C1CCC1,1.17%,–
O=C(COC(=O)c1c2c(nc3ccccc13)CCCC2)c1ccc(Br)s1,–,15.1 µM (active)
COc1ccc(CCNC(=O)CCCn2c(=O)c3ccccc3n(Cc3ccc(C)cc3)c2=O)cc1OC,4.24%,–
COC(=O)CNS(=O)(=O)c1ccc(OC)cc1,-0.286%,–
CSc1ccc(Cl)c(C(=O)OCC(=O)N2CCNC2=O)c1,-4.07%,–
CCCN(CCC)C(=O)C1CCCN(c2ncnc3c2nc2n3CCCCC2)C1 (centres undefined),1.38%,–
COc1ccc(NC(=O)Cn2c(=O)n(Cc3ccc(C(=O)NCc4ccccc4Cl)cc3)c(=O)c3ccccc32)cc1,-5.56%,–
CC1=CC(C)(C)N(C(=O)CSc2nnc(-c3ccccc3)o2)c2ccc(C)cc21,0.191%,–
CC(=O)Nc1cccc(C(=O)OCN2C(=O)c3ccccc3C2=O)c1,-1.02%,–
CN1C2CCC1/C(=C\c1ccccc1Cl)C(=O)/C2=C\c1ccccc1Cl,0.824%,–
COc1ccc(C(=O)NC2CCN(C(=S)NCCc3ccccc3)CC2)cc1,0.548%,–
CCOc1ccc(C(=O)N2CCN(CCc3ccccn3)CC2)cc1,3.42%,–
CCc1ccc2nc3sc(C(=O)Nc4nnc(CC)s4)c(N)c3cc2c1,–,2.39 µM (active)
COc1ccc(-c2nc(Cn3c(=O)cc(C)c4c(C)nn(-c5ccccc5)c43)c(C)o2)c(OC)c1,0.0062%,–
COc1ccccc1OCC(=O)O/N=C(\N)c1ccccn1,–,19 µM (active)
COc1ccc(Cc2nc3ccc(C(=O)NCc4ccccc4Cl)cc3o2)cc1,-11%,–
Cc1ccc(S(=O)(=O)Cc2cc(-c3ccc(Cl)cc3)no2)cc1,-13%,–
CCc1nnc(NC(=O)CCCSc2nc3ccccc3[nH]2)s1,-6.22%,–
O=C(CCNC(=O)Cn1ccc2ccccc2c1=O)NCCC1=CCCCC1,-4.15%,–
CSc1ccc(NC(=O)Cn2nnnc2-c2ccccc2F)cc1,1.67%,–
CC(Sc1nc(-c2ccccc2)cc(C(F)(F)F)n1)C(=O)Nc1ccc2c(c1)OCO2 (centres undefined),0.268%,–
CCN(CC)S(=O)(=O)c1ccc(N2CCOCC2)c(NC(=O)c2ccc(=O)n(C)n2)c1,4.37%,–
COc1ccc2cc(C3=CC(=O)C[C@H](c4ccc5c(c4)OCO5)C3)ccc2c1,3.7%,–
CCn1c(SCC(=O)Nc2ccc(S(=O)(=O)Nc3onc(C)c3C)cc2)nnc1-c1ccccc1,2.13%,–

Structure (SMILES),"activity change, negative = inhibition",Potency
CC(C)OC(=O)CN1C(=O)C(=O)c2ccccc21,-0.663%,–
O=S(=O)(c1ccc2nc(NCc3ccccc3Cl)ccc2c1)N1CCCCC1,-1.79%,–
O=C(CNC(=O)C1COc2ccccc2O1)N/N=C/c1cc(Br)c(O)c(Br)c1 (centres undefined),-14.6%,–
Cc1ccc(S(=O)(=O)NCC(=O)Nc2ccc3c(c2)OCCO3)cc1,-1.09%,–
CCOc1ccc(NC(=O)CN(C)C(=O)Cc2sc(C)nc2-c2ccc(F)cc2)cc1OCC,1.86%,–
CC(C)(C)Nc1c(-c2cccs2)nc2ccccn12,-13.8%,–
CC1CCCCN1S(=O)(=O)c1ccc(S(=O)(=O)N(CC(=O)Nc2ccccc2)Cc2cccs2)cc1 (centres undefined),1.69%,–
Cc1ccnc(NS(=O)(=O)c2ccc(NC(=O)c3ccc(S(=O)(=O)N(C)C)cc3)cc2)n1,-7.16%,–
COc1ccc(C(=O)CSc2c(C(C)C)cnc3c2c(=O)n(C)c(=O)n3C)cc1,1.21%,–
Cc1nn(-c2ccc([N+](=O)[O-])cc2)c(N)c1-c1ccccc1,–,7.57 µM (active)
O=C(NCc1ccccc1)c1onc(CSc2nc3ccccc3[nH]2)c1C(=O)NCc1ccccc1,2.2%,–
CCCCCn1c(=O)[nH]c2cc(C(=O)NCCN(C)CCCC)ccc2c1=O,0.508%,–
NC(=O)c1ccsc1NC(=O)COC(=O)COc1ccc(C=O)cc1,6.4%,–
O=C(N/N=C/c1ccco1)c1ccc(NC(=O)C2CC2)cc1,-5.08%,–
Cn1c(NN)nc2sc3c(c2c1=O)CCC3,1.61%,–
Cc1cccc(N2C(=O)CC(SC(N)=Nc3ccccc3)C2=O)c1 (centres undefined),1.99%,–
O=C(CN1CCCCCC1)NCCN1C(=O)S/C(=C\c2ccccc2Cl)C1=O,-7.09%,–
O=C(CN1C(=O)NC2(CCCCCC2)C1=O)NCc1cccs1,-3.93%,–
COc1ccc(/C(C)=N/Nc2cc(C(F)(F)F)ccc2Cl)c(OC)c1,3.38%,–
Cc1c(C(=O)OCC(=O)N2CCCC2=O)oc2ccccc12,–,16.9 µM (active)
O=C(NCCCN1CCN(c2cccc(Cl)c2)CC1)c1nnc(Cc2ccc(F)cc2Cl)o1,-10.2%,–
COc1ccc(NS(=O)(=O)c2cccc3nsnc23)cc1Cl,4.27%,–
Cc1nnsc1C(=O)N/N=C/c1cccc(C(F)(F)F)c1,-2.3%,–
Cc1ccc(O)c(NC(=O)CCS(=O)(=O)c2nc(-c3ccc4c(c3)OCO4)cc(C(F)(F)F)n2)c1,1.61%,–
Brc1cc(Br)c(Oc2cc(Br)c(Br)cc2Br)cc1Br,1.37%,–
CCOc1ccc(S(=O)(=O)Nc2nccs2)cc1,-0.677%,–

Structure (SMILES),"activity change, negative = inhibition",Potency
Cc1ccc(C(=O)Nc2cc3c(cc2N2CCCC2)n(C)c(=O)c(=O)n3C)cc1,3.56%,–
COC(=O)c1nc(NC(=O)c2ccc(F)cc2)n[nH]1,-14.8%,–
COc1cccc(C2Nc3cccc4cccc(c34)N2)c1,–,26.9 µM (active)
COc1ccc(CNc2nc(-c3ccc(Cl)cc3)cc(C(F)(F)F)n2)cc1,-3.26%,–
CCn1c2ccccc2c2cc(NC(=O)Nc3ccc([N+](=O)[O-])cc3C)ccc21,-3.84%,–
COc1ccc2c(C)c(CCC(=O)NCc3ccc(OC)c(OC)c3)c(=O)oc2c1,-2.04%,–
Cc1cccc(N(C(=O)c2ccc(CN3CCOCC3)o2)C(C(=O)NC2CCCCC2)c2ccc(F)cc2)c1 (centres undefined),0.757%,–
CCn1nccc1C(=O)Nc1ccc(Cl)c(Cl)c1,–,21.3 µM (active)
CCOc1ccc(CNC(=O)c2cc(-c3ccc(Cl)s3)nc3ccccc23)cc1,-1.03%,–
CN(Cc1nc(-c2cnccn2)no1)Cc1n[nH]c2c1CCCCC2,2.36%,–
O=C1CCN(C(=S)NCCc2ccccc2)CC1,0.463%,–
O=C(COc1ccc(Cl)cc1)Nc1ccc2oc(=O)ccc2c1,0.477%,–
CCOC(=O)c1ccc(NC(=O)Cc2cccs2)cc1,–,15.1 µM (active)
CCOc1ccc(Nc2ncnc3scc(-c4ccc(OC)cc4)c23)cc1,3.74%,–
O=C(CN1CCCCC1)Nc1ccccc1C(=O)NC1CC1,-9.75%,–
COc1ccccc1-c1noc(CSc2nc(C)cc(=O)[nH]2)n1,-15.8%,–
c1c2c(cc3sc(N4CCCCC4)nc13)OCCO2,–,0.213 µM (active)
CCCn1nc(NS(=O)(=O)c2ccccc2)c2cc3cc(C)ccc3nc21,–,16.9 µM (active)
O=C(Cn1c(=O)n(Cc2ccccc2)c(=O)c2sc3ccccc3c21)Nc1ccccc1F,1.86%,–
O=C(Nc1ccc(-c2nc3cc(NC(=O)c4ccccc4Cl)ccc3o2)cc1)c1ccccc1Cl,-2%,–
COc1ccc(/C=C/c2nnc(NC(=O)C(C)C)s2)cc1,–,2.69 µM (active)
CCc1ccc(S(=O)(=O)n2ccnc2)cc1,-10.1%,–
COc1cccc(C(=O)NC(=O)Nc2ccc(-c3cc(C(F)(F)F)nn3-c3ccccc3)cc2)c1,-3.37%,–
COc1ccc(Nc2ncnc3ccc(Br)cc23)c(OC)c1,–,26.9 µM (active)
CCS(=O)(=O)c1ncc(N(Cc2ccc(F)cc2)Cc2ccco2)c(C(=O)Nc2cc(C)ccc2C)n1,0.246%,–
COCCN(C(=O)CSCc1ccc(C)cc1)c1c(N)n(CC(C)C)c(=O)[nH]c1=O,-1.29%,–

Structure (SMILES),"activity change, negative = inhibition",Potency
CCOC(=O)c1c(NC(=O)c2cc(CC)on2)sc(C(C)=O)c1C,0.398%,–
CCOc1ccc(NC(=O)C(CC(C)C)N2Cc3ccccc3C2=O)cc1 (centres undefined),-1.23%,–
CNC(=S)NNC(=O)c1ccc(N(C)C)cc1,3.3%,–
COc1ccccc1CNC(=O)C1CCN(S(C)(=O)=O)CC1,2.3%,–
COc1cccc(CNC(=O)Cn2c(=O)c3cccn3c3ccc(F)cc32)c1OC,1.88%,–
COc1ccc(C(=O)N/N=C(\C)CC(=O)Nc2ccc(Cl)cn2)cc1,-14.9%,–
CC(OC(=O)CN1C(=O)c2ccccc2C1=O)C(=O)c1ccccc1 (centres undefined),0.618%,–
CCOc1ccccc1C(=O)NCc1ccc2c(c1)CCN2C(=O)c1ccc(F)cc1,-15%,–
C=CCn1c(=O)c(C(=O)NCc2ccc3c(c2)OCO3)c(O)c2ccccc21,-0.503%,–
COc1ccccc1-c1nnc(NC(=O)c2cccc(N3C(=O)CCC3=O)c2)o1,–,19 µM (active)
Cc1ccc(C(=O)NNc2ncnc3ccccc23)cc1,–,8.49 µM (active)
Cc1cc(N2CCOCC2)nc(-c2ccc(Br)cc2)n1,-5.76%,–
COc1ccc(CNc2nc(-c3ccc(Cl)cc3)nn2C(=O)c2ccccc2)cc1,-0.962%,–
COc1cc(OC)cc(-c2c(-c3cccs3)c3cc(-c4ccc(OC)cc4F)ccc3n2C)c1,2.41%,–
COc1cccc(CC(=O)Nc2ccc(-c3csc(C)n3)cc2)c1,–,16.9 µM (active)
C/C(=N/NC(=O)c1cc(Cl)ccc1O)C12CC3CC(CC(C3)C1)C2,–,15.1 µM (active)
Cc1c(C(=O)NCCCc2ccccc2)cccc1[N+](=O)[O-],3.72%,–
COc1cc(Cl)ccc1OCc1cc(C(=O)N(C)CCc2c(C)n[nH]c2C)no1,-16.9%,–
Cc1cc(=O)n2[nH]c(-c3sccc3-n3c(C)ccc3C)cc2n1,-15.7%,–
CN(C)c1ccc(C=C2C(=O)OC3(CCCC3)OC2=O)cc1,–,23.9 µM (active)
Cc1ccc(C)c(N2CCN(C(=O)Cn3nc(C)c4sc5ccccc5c4c3=O)CC2)c1,3.41%,–
COc1ccc(C2=NS(=O)(=O)N(C)C(C(=O)N(C)Cc3ccccc3)=C2)cc1,2.04%,–
O=C(N/N=C/c1cccc(OCc2ccccc2)c1)c1ccc(Br)o1,–,21.3 µM (active)
CC12CCC(=O)N1C(C(=O)Nc1ccc(F)c(F)c1F)CS2 (centres undefined),-0.97%,–
COc1cccc2sc(N(CCCN(C)C)C(=O)C(c3ccccc3)c3ccccc3)nc12,6.95%,–
Cc1cc(C)c2oc(C(=O)Nc3c(C(=O)Nc4ccccc4)oc4ccccc34)cc(=O)c2c1,-0.72%,–
